# ± gives the standard deviation of the averaged measurements.
# Legend:
# Assay in all cases: promoter activity interaction Z-score (Lux/OD deviation from empty-vector control); higher = stronger promoter induction by the compound
# [1] = system: E. coli BW25113 acrABp lux reporter
# In short: (§1)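 E. coli BW25113, as wild type or one of three single-gene deletion strains, carried low-copy luxCDABE promoter reporters and grew in 40 µl LB Lennox in 384-well plates at 37°C, with OD600 and luminescence read every 30 min for 12 h. Each compound was run at four 1:2 dilutions in biological duplicates, integration spanned 0–8 h for wild type and 1–9 h for deletion strains, and wells under 10% of the median growth value were dropped. The score is the Z-transformed residual of growth-normalised luminescence fitted against a control.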
# [2] = system: E. coli BW25113 marRABp lux reporter
# In short: as §1
# [3] = system: E. coli BW25113 micFp lux reporter
# In short: as §1
# [4] = system: E. coli BW25113 ompFp lux reporter
# In short: as §1
# [5] = system: E. coli BW25113 robp lux reporter
# In short: as §1
# [6] = system: E. coli BW25113 soxSp lux reporter
# In short: as §1
# [7] = system: E. coli BW25113 tolCp lux reporter
# In short: as §1
# [8] = 18.9 µg/ml, genetic background: wild type
# [9] = 18.9 µg/ml, genetic background: ΔmarA
# [10] = 18.9 µg/ml, genetic background: Δrob
# [11] = 18.9 µg/ml, genetic background: ΔsoxS
# [12] = 37.8 µg/ml, genetic background: wild type
# [13] = 37.8 µg/ml, genetic background: ΔmarA
# [14] = 37.8 µg/ml, genetic background: Δrob
# [15] = 37.8 µg/ml, genetic background: ΔsoxS
# [16] = 75.6 µg/ml, genetic background: wild type
# [17] = 75.6 µg/ml, genetic background: ΔmarA
# [18] = 75.6 µg/ml, genetic background: Δrob
# [19] = 75.6 µg/ml, genetic background: ΔsoxS
# [20] = 151.1 µg/ml, genetic background: wild type
# [21] = 151.1 µg/ml, genetic background: ΔmarA
# [22] = 151.1 µg/ml, genetic background: Δrob
# [23] = 151.1 µg/ml, genetic background: ΔsoxS
smiles,measurement,setting,value
O=c1c(O)c(-c2ccc(O)c(O)c2)oc2cc(O)cc(O)c12 [Quercetin],promoter activity interaction Z-score,[1]; [8],0.0407 ± 0.033
same,promoter activity interaction Z-score,[1]; [9],0.285 ± 0.58
same,promoter activity interaction Z-score,[1]; [10],0.143 ± 0.3
same,promoter activity interaction Z-score,[1]; [11],-0.34 ± 0.38
same,promoter activity interaction Z-score,[1]; [12],-0.233 ± 0.072
same,promoter activity interaction Z-score,[1]; [13],-0.0432 ± 0.69
same,promoter activity interaction Z-score,[1]; [14],0.164 ± 0.29
same,promoter activity interaction Z-score,[1]; [15],-0.184 ± 0.31
same,promoter activity interaction Z-score,[1]; [16],0.12 ± 0.43
same,promoter activity interaction Z-score,[1]; [17],-0.0185 ± 1.1
same,promoter activity interaction Z-score,[1]; [18],0.926 ± 1.1
same,promoter activity interaction Z-score,[1]; [19],-0.604 ± 0.62
same,promoter activity interaction Z-score,[1]; [20],-0.353 ± 0.089
same,promoter activity interaction Z-score,[1]; [21],0.59 ± 0.8
same,promoter activity interaction Z-score,[1]; [22],-0.142 ± 0.23
same,promoter activity interaction Z-score,[1]; [23],-0.9 ± 0.8
same,promoter activity interaction Z-score,[2]; [8],0.0379 ± 0.17
same,promoter activity interaction Z-score,[2]; [9],-0.192 ± 0.25
same,promoter activity interaction Z-score,[2]; [10],-0.164 ± 0.21
same,promoter activity interaction Z-score,[2]; [11],0.203 ± 0.51
same,promoter activity interaction Z-score,[2]; [12],0.341 ± 0.79
same,promoter activity interaction Z-score,[2]; [13],0.116 ± 0.59
same,promoter activity interaction Z-score,[2]; [14],0.248 ± 0.078
same,promoter activity interaction Z-score,[2]; [15],0.179 ± 0.43
same,promoter activity interaction Z-score,[2]; [16],0.82 ± 0.64
same,promoter activity interaction Z-score,[2]; [17],0.9 ± 0.12
same,promoter activity interaction Z-score,[2]; [18],-0.0348 ± 0.087
same,promoter activity interaction Z-score,[2]; [19],0.129 ± 0.45
same,promoter activity interaction Z-score,[2]; [20],1.13 ± 0.91
same,promoter activity interaction Z-score,[2]; [21],0.91 ± 0.61
same,promoter activity interaction Z-score,[2]; [22],0.867 ± 0.51
same,promoter activity interaction Z-score,[2]; [23],0.0221 ± 0.045
same,promoter activity interaction Z-score,[3]; [8],-0.288 ± 0.045
same,promoter activity interaction Z-score,[3]; [9],-0.0462 ± 0.033
same,promoter activity interaction Z-score,[3]; [10],-0.011 ± 0.074
same,promoter activity interaction Z-score,[3]; [11],-0.324 ± 0.11
same,promoter activity interaction Z-score,[3]; [12],-0.188 ± 0.12
same,promoter activity interaction Z-score,[3]; [13],0.0255 ± 0.15
same,promoter activity interaction Z-score,[3]; [14],-0.0437 ± 0.18
same,promoter activity interaction Z-score,[3]; [15],0.101 ± 0.056
same,promoter activity interaction Z-score,[3]; [16],-0.0961 ± 0.062
same,promoter activity interaction Z-score,[3]; [17],0.0844 ± 0.079
same,promoter activity interaction Z-score,[3]; [18],-0.0403 ± 0.11
same,promoter activity interaction Z-score,[3]; [19],-0.101 ± 0.085
same,promoter activity interaction Z-score,[3]; [20],0.0699 ± 0.42
same,promoter activity interaction Z-score,[3]; [21],0.224 ± 0.17
same,promoter activity interaction Z-score,[3]; [22],0.00151 ± 0.41
same,promoter activity interaction Z-score,[3]; [23],-0.0142 ± 0.042
same,promoter activity interaction Z-score,[4]; [8],0.228 ± 0.3
same,promoter activity interaction Z-score,[4]; [9],-0.0494 ± 0.2
same,promoter activity interaction Z-score,[4]; [10],-0.0408 ± 0.12
same,promoter activity interaction Z-score,[4]; [11],-0.358 ± 0.37
same,promoter activity interaction Z-score,[4]; [12],5.13 ± 7
same,promoter activity interaction Z-score,[4]; [13],0.88 ± 1.6
same,promoter activity interaction Z-score,[4]; [14],1.304 ± 0.013
same,promoter activity interaction Z-score,[4]; [15],0.531 ± 0.91
same,promoter activity interaction Z-score,[4]; [16],0.467 ± 1.2
same,promoter activity interaction Z-score,[4]; [17],0.186 ± 0.5
same,promoter activity interaction Z-score,[4]; [18],0.616 ± 1.3
same,promoter activity interaction Z-score,[4]; [19],-0.383 ± 0.54
same,promoter activity interaction Z-score,[4]; [20],0.00251 ± 0.91
same,promoter activity interaction Z-score,[4]; [21],0.373 ± 2.1
same,promoter activity interaction Z-score,[4]; [22],1.79 ± 0.024
same,promoter activity interaction Z-score,[4]; [23],-0.395 ± 0.84
same,promoter activity interaction Z-score,[5]; [8],0.802 ± 0.18
same,promoter activity interaction Z-score,[5]; [9],0.257 ± 0.52
same,promoter activity interaction Z-score,[5]; [10],0.102 ± 0.22
same,promoter activity interaction Z-score,[5]; [11],0.13 ± 0.66
same,promoter activity interaction Z-score,[5]; [12],0.9459 ± 0.004
same,promoter activity interaction Z-score,[5]; [13],0.813 ± 0.4
same,promoter activity interaction Z-score,[5]; [14],0.818 ± 0.073
same,promoter activity interaction Z-score,[5]; [15],1.68 ± 0.85
same,promoter activity interaction Z-score,[5]; [16],0.907 ± 0.8
same,promoter activity interaction Z-score,[5]; [17],0.794 ± 0.53
same,promoter activity interaction Z-score,[5]; [18],0.226 ± 0.59
same,promoter activity interaction Z-score,[5]; [19],-0.114 ± 0.062
same,promoter activity interaction Z-score,[5]; [20],0.549 ± 0.61
same,promoter activity interaction Z-score,[5]; [21],0.417 ± 0.21
same,promoter activity interaction Z-score,[5]; [22],0.359 ± 0.075
same,promoter activity interaction Z-score,[5]; [23],0.712 ± 1.1
same,promoter activity interaction Z-score,[6]; [8],-0.413 ± 0.13
same,promoter activity interaction Z-score,[6]; [9],-0.385 ± 0.18
same,promoter activity interaction Z-score,[6]; [10],-0.267 ± 0.1
same,promoter activity interaction Z-score,[6]; [11],-0.281 ± 0.57
same,promoter activity interaction Z-score,[6]; [12],-0.368 ± 0.13
same,promoter activity interaction Z-score,[6]; [13],-0.526 ± 0.069
same,promoter activity interaction Z-score,[6]; [14],-0.179 ± 0.028
same,promoter activity interaction Z-score,[6]; [15],-0.0207 ± 0.51
same,promoter activity interaction Z-score,[6]; [16],-0.595 ± 0.016
same,promoter activity interaction Z-score,[6]; [17],-0.528 ± 0.057
same,promoter activity interaction Z-score,[6]; [18],-0.375 ± 0.034
same,promoter activity interaction Z-score,[6]; [19],-0.161 ± 0.89
same,promoter activity interaction Z-score,[6]; [20],-0.715 ± 0.13
same,promoter activity interaction Z-score,[6]; [21],-0.513 ± 0.048
same,promoter activity interaction Z-score,[6]; [22],-0.414 ± 0.054
same,promoter activity interaction Z-score,[6]; [23],-0.567 ± 1
same,promoter activity interaction Z-score,[7]; [8],-0.038 ± 0.65
same,promoter activity interaction Z-score,[7]; [9],-0.0776 ± 0.32
same,promoter activity interaction Z-score,[7]; [10],-0.506 ± 0.62
same,promoter activity interaction Z-score,[7]; [11],-0.651 ± 0.26
same,promoter activity interaction Z-score,[7]; [12],0.105 ± 0.049
same,promoter activity interaction Z-score,[7]; [13],0.271 ± 0.14
same,promoter activity interaction Z-score,[7]; [14],0.0838 ± 0.44
same,promoter activity interaction Z-score,[7]; [15],0.0451 ± 1.2
same,promoter activity interaction Z-score,[7]; [16],0.492 ± 0.9
same,promoter activity interaction Z-score,[7]; [17],0.253 ± 0.53
same,promoter activity interaction Z-score,[7]; [18],0.773 ± 0.82
same,promoter activity interaction Z-score,[7]; [19],-0.519 ± 0.18
same,promoter activity interaction Z-score,[7]; [20],0.00965 ± 1
same,promoter activity interaction Z-score,[7]; [21],0.125 ± 0.38
same,promoter activity interaction Z-score,[7]; [22],0.962 ± 1.8
same,promoter activity interaction Z-score,[7]; [23],-0.462 ± 0.4

# — the supplement of paper PMC12282887
